Data taken from PubChem BioAssay AID1016 (Sanford-Burnham Center for Chemical Genomics, 2008).
The whole screen tested about 200,000 compounds, of which about 330 (0.17%) were called active.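 The calls were made as follows: active = activation factor of 2 or more at 20 µM, a signal rise over negative controls twice the positive control's; inactive = the rest.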 The sample as a whole holds a higher share of actives than the screen did.

tested on: alkaline phosphatase, intestinal [Bos taurus]; experiment: IAP enzyme activity enhancers – biochemical, bovine IAP, CDP-star luminescence, primary screen (AID 1016); conditions: purified bovine IAP, 30 min, at 20 µM, hits give high values, fold of DMSO-control signal, blank-subtracted

Activation factor, active:
COc1ccccc1NC1=NC(c2ccc(Cl)cc2)N=C(N)N1 (configuration not stated) 2.7
CC(C)C[C@H](NC(=O)Nc1cccc(C(F)(F)F)c1)C(=O)O 4.4

Activation factor, inactive:
CCCNC(=S)N1CCCC(c2nc3ccccc3[nH]2)C1 (configuration not stated) 1.1
COc1cc(OC)c(-n2cc(-c3ccc(Cl)cc3)[nH]c2=O)cc1Cl 1
Cc1ccc(Oc2cc(NC(=O)CCCn3nc(C)c([N+](=O)[O-])c3C)cc([N+](=O)[O-])c2)cc1 0.9
C1=C(CCNc2ncnc3c2cnn3-c2ccccc2)CCCC1 0.9
Cc1ccc(S(=O)(=O)Nc2nc(N)n(-c3ccccc3)n2)cc1 1.2
COc1cc(C(O)c2nc3ccccc3n2C)cc(OC)c1OC (configuration not stated) 1
CN(C)S(=O)(=O)Oc1ccccc1C(=O)Nc1ccccc1Cl 0.9
Cc1ccc(S(=O)(=O)N(C)C)cc1NC(=O)/C=C/c1cccs1 0.9
CCOCCn1c(C(C)C)nc2ccccc21 0.9
NC(=O)C1CCN(C(=O)COc2cccc3cccnc23)CC1 1
Cc1nn(Cc2ccc(F)cc2)c(C)c1NC(=O)c1cccnc1Cl 1.1
Cc1c(Br)ccc(NC(=O)COc2ccccc2C(N)=O)c1C 0.9
C[C@@H](O)c1nc2ccccc2n1N 0.9
O=C(Nc1nnc(C2CC2)s1)C1=NN(C2CCS(=O)(=O)C2)C(=O)CC1 (configuration not stated) 1
COc1ccc(-c2nc3cnccn3c2NC(C)(C)CC(C)(C)C)cc1O 1.2
C=CCC(CC=C)(C(N)=O)c1ccccc1 1
NS(=O)(=O)c1ccc(NC(=O)COC(=O)c2ccco2)cc1 1
C/C(CC(=O)Nc1cccc(C(F)(F)F)c1)=N\NC(=O)C(=O)NCC(C)C 1.3
Cc1ccc(S(=O)(=O)/N=C(/Nc2ccc3[nH]c(=O)[nH]c3c2)c2ccccc2)cc1 0.9
COc1ccc(CC(=O)Nc2ccc3c(c2)CCC3)cc1S(=O)(=O)N1CCOCC1 1
Cc1ccnc(NC(=O)Cn2ccc([N+](=O)[O-])n2)c1 1
Cc1ccccc1NC(=O)c1ccc(COc2ccc3c(C)cc(=O)oc3c2)cc1 1
COC(=O)C1=NN(c2ccccc2)C2C(=O)N(c3ccccc3OC)C(=O)C12 (configuration not stated) 0.9
CS(=O)(=O)n1nc(-c2ccco2)nc1N 1.2
CCCOc1ccc(Cn2ccnc2)cc1[N+](=O)[O-] 0.2
COc1ccccc1NC1=NC2(CCCC2)N=C(N)N1 0.9
COc1ccc(/C=N/n2c(C)cc(C)cc2=O)cc1 1.2
O=C(NCc1cccs1)c1ccc(Br)o1 1
Cc1ccc(NC(=O)c2csc3c2CCCC3)cc1 0.9
CC(=O)Nc1ccccc1OC(=O)N1CCOCC1 0.9
CC(=O)c1cccc(NC(=O)[C@@H](NC(N)=O)C(C)C)c1 0.9
C/C(Cc1ccccc1)=N\NC(=O)CNC(=O)c1cccc(Br)c1 0.9
COCCCNC(=O)Cn1cc(/C=C(\C#N)C(=O)N2CCN(c3ccccc3)CC2)c2ccccc21 1
C=C(C)c1cccc(C(C)(C)NC(=O)NCCN(CC)CC)c1 1.2
CC(=O)c1ccc(NC(=O)C(C)NCc2ccc(Cl)cc2)cc1 (configuration not stated) 0.9
COCc1c(N)c(C)nc(Cl)c1C#N 1.1
Cc1ccccc1OCC(=O)Nc1nc(C)c(C(=O)N(C)C)s1 1
O=C(COc1ccc(-c2ccccc2)cc1)NN=C1CCCC1 1
CCCCCCCCc1c(O)nc(-n2[nH]c(C)c(CCO)c2=O)[nH]c1=O 1.2
O=S(=O)(NCC1CCCO1)c1cnc(Cl)c(Cl)c1 (configuration not stated) 1
N#Cc1c(-c2ccc(Cl)cc2)c2c([nH]c1=S)CCCC2 0.8
COc1ccccc1Nc1nc(N)nc(CN(C)C2CCCCC2)n1 0.9
N=c1c2c(-c3ccccc3)c(-c3ccccc3)n(Cc3ccccc3)c2ncn1CCCO 1.4
Cc1cc(C)c(NC(=S)N2CCCC2C(=O)O)c(C)c1 (configuration not stated) 0.7
O=C(NN1C(=O)C2C3C=CC(O3)C2C1=O)c1ccncc1 (configuration not stated) 0.8
COCCNC(=O)/C(C#N)=C/c1nc(N(C)C)n(-c2ccc(F)cc2)c1Cl 1
Cc1ccc(S(=O)(=O)N2CCN(CC(=O)N/N=C/c3cc([N+](=O)[O-])ccc3Cl)CC2)cc1 0.5
CC1=CC=CC2=N/C(=N\S(=O)(=O)c3ccc(F)cc3F)c3ccccc3CN12 0.9
Cc1ccc(N=C2NC(=O)c3cccc([N+](=O)[O-])c32)cc1 1
O=C1C2C3C=CC(C3)C2C(=O)N1c1ccc(-c2nc3ccccc3c(=O)o2)cc1 (configuration not stated) 1.1
Cc1cccc(CSc2nnc(C)c(=O)n2N)c1 1.1
Cc1[nH]c2c(C(=O)N3CCCC(CCC(=O)NCc4ccccc4F)C3)cccc2c1C (configuration not stated) 1.3
CCOc1cc(NC(=S)NCc2ccco2)c(OCC)cc1NC(=O)c1ccco1 1
CN(C)S(=O)(=O)c1cccc(NC(=O)COC(=O)C2(c3ccccc3F)CCCC2)c1 1.1
CCc1ccc(C2C(C#N)=C(N)N(N3CCOCC3)C3=C2C(=O)CC(C)(C)C3)s1 (configuration not stated) 1
O=[N+]([O-])c1ccc2c(c1)C(N1CCOCC1)/C(=C/C1(O)CCCCC1)O2 (configuration not stated) 1.1
COc1ccc(CCNc2cc(C)nc3c(-c4ccc(Cl)cc4)c(C)nn23)cc1OC 0.9
Cc1cc(C)nc(-n2ncc3c2CC(c2ccc(C(C)C)cc2)CC3=O)n1 (configuration not stated) 0.8
CC1CCC(C(C)C)C(=O)/C1=C\c1ccc(NC(=O)CCC(=O)O)cc1 (configuration not stated) 0.9
Cc1cc2oc(=O)cc(CN3CCN(S(=O)(=O)c4cccs4)CC3)c2cc1C(C)C 0.9
